Laboratory results from PubChem BioAssay.
For some assays here: Measured potencies and affinities stand elsewhere. Activity calls are given as the source filed them. Unless noted, the rule behind the calls is not given here.

Assays:
[1] = antimalarial activity against Dd2 strain (AID 2302;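 active = growth inhibition above 50% at the single 2 µM test dose, taken to imply half-maximal potency below 2 µM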;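 note: 0% = DMSO untreated growth and 100% = chloroquine plus artemisinin killed control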); conditions: P. falciparum Dd2 in RBCs, LDH growth readout, 72 h; at 2 µM; stronger effect = higher value
[2] = HepG2 cytotoxicity, primary screen, cytotoxicity control for P. falciparum antimalarial project, cell-based, ATP luminescence (AID 2303;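 active = inhibition above 50%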;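 note: 0% = DMSO wells and 100% = digitonin-killed cells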); conditions: HepG2 viability, 24-48 h, at 10 µM, stronger effect = higher value
[3] = target: L-lactate dehydrogenase (Plasmodium falciparum (isolate CDC / Honduras)) (UniProt Q27743); assay: PfLDH activity inhibition – cell lysate, 3D7 strain, counter-screen for P. falciparum growth inhibition project (AID 2304);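 note: 0% = vehicle and 100% = reference inhibitor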; conditions: P. falciparum 3D7 crude extract, LDH APAD/NBT absorbance; at 2 µM; stronger effect = higher value
[4] = inhibition of 3D7 malaria parasite growth – strain 3D7 (AID 2306);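 note: 0% = DMSO wells and 100% = chloroquine plus artemisinin control wells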; conditions: P. falciparum 3D7 erythrocytic growth, LDH absorbance, 72 h; at 2 µM; stronger effect = higher value
[5] = target: Calcium-dependent protein kinase 1 (Plasmodium falciparum (isolate 3D7)) (UniProt P62344); assay: PfCDPK1 kinase inhibitors, biochemical, TCAMS library (AID 1159585; cut-off not given, nearly all actives have IC50 up to about 0.98 µM;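 note: inhibitors leave more ATP so luminescence rises with inhibition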); conditions: recombinant PfCDPK1, Kinase-Glo ATP depletion luminescence
[6] = target: Plasmodium falciparum protein kinase 6 (PK6, PF3D7_1337100) (UniProt Q8IDW1); assay: PfPK6 kinase inhibitors, biochemical, TCAMS library (AID 1159586); conditions: recombinant PfPK6, Kinase-Glo ATP depletion luminescence
[7] = target: Protein kinase 7 (PK7), Plasmodium falciparum 3D7 (PF3D7_0213400) (UniProt Q7YTF7); assay: inhibition of Plasmodium PK7 catalytic activity – biochemical, TCAMS antimalarial set, Kinase-Glo luminescence (AID 1159587); conditions: recombinant PfPK7, Kinase-Glo ATP depletion luminescence
[8] = target: Calcium-dependent protein kinase 4 (Plasmodium falciparum (isolate 3D7)) (UniProt Q8IBS5); assay: PfCDPK4 kinase inhibitors, biochemical, TCAMS library (AID 1159588; cut-off not given, nearly all actives have IC50 up to about 0.91 µM); conditions: recombinant PfCDPK4, Kinase-Glo ATP depletion luminescence
Calcium-dependent protein kinase 4 (Plasmodium falciparum (isolate 3D7)), sequence (Q8IBS5 whole entry, looked up): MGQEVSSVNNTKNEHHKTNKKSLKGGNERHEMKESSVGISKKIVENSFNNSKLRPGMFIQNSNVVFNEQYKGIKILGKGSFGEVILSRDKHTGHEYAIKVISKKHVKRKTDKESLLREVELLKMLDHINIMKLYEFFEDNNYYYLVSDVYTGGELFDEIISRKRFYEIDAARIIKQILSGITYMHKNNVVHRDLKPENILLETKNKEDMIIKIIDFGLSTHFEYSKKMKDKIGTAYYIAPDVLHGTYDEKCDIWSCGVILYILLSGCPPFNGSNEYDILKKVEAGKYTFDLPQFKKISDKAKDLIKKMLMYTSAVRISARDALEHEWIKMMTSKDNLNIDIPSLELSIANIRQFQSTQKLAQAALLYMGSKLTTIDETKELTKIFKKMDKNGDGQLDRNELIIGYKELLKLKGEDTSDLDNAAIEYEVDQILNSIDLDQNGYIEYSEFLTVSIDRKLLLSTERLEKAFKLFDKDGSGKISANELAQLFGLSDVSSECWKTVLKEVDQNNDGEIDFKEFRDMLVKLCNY

Protein kinase 7 (PK7), Plasmodium falciparum 3D7 (PF3D7_0213400), sequence (Q7YTF7 1-343): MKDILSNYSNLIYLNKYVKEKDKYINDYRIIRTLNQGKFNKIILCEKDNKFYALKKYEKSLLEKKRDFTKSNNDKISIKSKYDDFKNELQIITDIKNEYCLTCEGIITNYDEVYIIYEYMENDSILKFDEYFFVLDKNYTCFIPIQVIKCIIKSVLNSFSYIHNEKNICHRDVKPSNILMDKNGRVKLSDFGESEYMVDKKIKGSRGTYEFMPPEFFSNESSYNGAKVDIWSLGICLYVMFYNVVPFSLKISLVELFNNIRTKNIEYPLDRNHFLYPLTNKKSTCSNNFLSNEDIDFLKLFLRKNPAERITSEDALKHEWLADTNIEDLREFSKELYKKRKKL
L-lactate dehydrogenase (Plasmodium falciparum (isolate CDC / Honduras)), sequence (Q27743 whole entry, looked up): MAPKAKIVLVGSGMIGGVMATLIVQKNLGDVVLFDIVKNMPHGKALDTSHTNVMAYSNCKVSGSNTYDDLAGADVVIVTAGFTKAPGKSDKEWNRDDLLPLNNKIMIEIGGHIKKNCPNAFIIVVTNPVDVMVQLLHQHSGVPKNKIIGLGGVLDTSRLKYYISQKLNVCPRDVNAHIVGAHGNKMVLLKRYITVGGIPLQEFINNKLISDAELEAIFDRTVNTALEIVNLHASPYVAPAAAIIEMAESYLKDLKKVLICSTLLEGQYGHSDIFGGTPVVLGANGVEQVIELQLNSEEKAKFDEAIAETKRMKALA
Plasmodium falciparum protein kinase 6 (PK6, PF3D7_1337100), sequence (Q8IDW1 1-305): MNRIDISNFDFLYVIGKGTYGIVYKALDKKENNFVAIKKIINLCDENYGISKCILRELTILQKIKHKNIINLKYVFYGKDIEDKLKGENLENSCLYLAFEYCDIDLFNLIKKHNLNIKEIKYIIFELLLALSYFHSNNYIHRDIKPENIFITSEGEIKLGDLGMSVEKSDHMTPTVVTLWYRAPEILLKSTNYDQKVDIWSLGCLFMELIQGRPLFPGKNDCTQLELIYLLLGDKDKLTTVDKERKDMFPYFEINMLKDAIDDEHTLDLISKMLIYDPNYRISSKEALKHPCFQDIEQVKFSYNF
Calcium-dependent protein kinase 1 (Plasmodium falciparum (isolate 3D7)), sequence (P62344 whole entry, looked up): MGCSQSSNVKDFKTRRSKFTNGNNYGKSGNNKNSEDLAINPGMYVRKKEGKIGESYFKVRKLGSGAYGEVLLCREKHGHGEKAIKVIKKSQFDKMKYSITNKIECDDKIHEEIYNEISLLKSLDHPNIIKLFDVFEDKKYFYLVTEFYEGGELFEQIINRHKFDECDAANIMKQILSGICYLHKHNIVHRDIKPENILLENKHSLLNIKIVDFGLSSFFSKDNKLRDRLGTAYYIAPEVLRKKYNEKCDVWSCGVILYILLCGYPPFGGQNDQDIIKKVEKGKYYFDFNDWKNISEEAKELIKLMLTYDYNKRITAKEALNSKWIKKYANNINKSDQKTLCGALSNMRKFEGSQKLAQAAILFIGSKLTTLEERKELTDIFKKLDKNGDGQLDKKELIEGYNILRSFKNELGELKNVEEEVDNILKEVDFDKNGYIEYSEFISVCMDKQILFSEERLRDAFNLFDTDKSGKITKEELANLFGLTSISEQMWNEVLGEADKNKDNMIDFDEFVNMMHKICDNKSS

COc1ccccc1C1CCN(C2CCC(NC(=O)/C=C/c3cc(C(F)(F)F)ccc3F)CC2)CC1 (stereo not given)
inactive: growth inhibition [1] 32% | inhibition [2] 39% | inhibition [3] -3% | outcome [5] | outcome [6] | outcome [7] | outcome [8]
active: growth inhibition [4] 97%

CCCCN1CCN(c2cc(NS(=O)(=O)c3ccc(C(=O)Nc4ccc(C(F)(F)F)cc4)cc3)ccc2OC)CC1
inactive: growth inhibition [1] 20% | inhibition [2] 17% | inhibition [3] -3% | outcome [5] | outcome [6] | outcome [7] | outcome [8]
active: growth inhibition [4] 99%

COc1cc(Nc2nccc(N3CCC(NC(=O)Nc4cc(C)ccc4C)C3)n2)cc(OC)c1OC (stereo not given)
inactive: inhibition [2] 13% | inhibition [3] 4% | outcome [5] | outcome [6] | outcome [7] | outcome [8]
active: growth inhibition [1] 52% | growth inhibition [4] 91%

COc1ccc2nccc([C@@H](O)CN3CCC(NC(=O)C(c4cc5ccccc5s4)N4CC(C)OC(C)C4)CC3)c2c1 (stereo not given in full)
inactive: growth inhibition [1] 44% | inhibition [2] 12% | inhibition [3] -6% | outcome [5] | outcome [6] | outcome [7] | outcome [8]
active: growth inhibition [4] 93%

Cc1cc(N[C@@H](CC(C)C)C(=O)Nc2ccccc2)nc(NCCc2ccccc2)n1
active: growth inhibition [1] 87% | growth inhibition [4] 100%
inactive: inhibition [2] -4% | inhibition [3] -1% | outcome [5] | outcome [6] | outcome [7] | outcome [8]

c1ccc2c(c1)CN(Cc1cc3ccccc3[nH]1)CC1(CCN(Cc3c[nH]c4cnccc34)CC1)O2
inactive: inhibition [2] 27% | inhibition [3] -3% | outcome [5] | outcome [6] | outcome [7] | outcome [8]
active: growth inhibition [1] 62% | growth inhibition [4] 101%

O=C(NCC1CC1)C1CCN(C(c2ccc(Cl)cc2)c2ccc(Cl)cc2)CC1
active: growth inhibition [1] 95% | growth inhibition [4] 99%
inactive: inhibition [2] 3% | inhibition [3] 1% | outcome [5] | outcome [6] | outcome [7] | outcome [8]

COc1ccccc1C(C)NCC(=O)Nc1cc(C(F)(F)F)ccc1Cl (stereo not given)
inactive: inhibition [2] 4% | inhibition [3] -3% | outcome [5] | outcome [6] | outcome [7] | outcome [8]
active: growth inhibition [1] 85% | growth inhibition [4] 97%

N#Cc1ccc2c(c1)CN(CCCCNC(=O)c1ccc(-c3ccccc3)cc1)CC2
inactive: growth inhibition [1] 10% | inhibition [2] -9% | inhibition [3] -1% | outcome [5] | outcome [6] | outcome [7] | outcome [8]
active: growth inhibition [4] 96%

Cc1cc(CN2CCC(N3CC(c4ccccc4)(c4ccccc4)OC3=O)C2)ccc1O (stereo not given)
active: growth inhibition [1] 68% | growth inhibition [4] 96%
inactive: inhibition [2] -3% | inhibition [3] 1% | outcome [5] | outcome [6] | outcome [7] | outcome [8]

CC(C)CCNc1nc2ccccc2nc1Nc1cccc(C(F)(F)F)c1
inactive: inhibition [2] 12% | inhibition [3] 1% | outcome [5] | outcome [6] | outcome [7] | outcome [8]
active: growth inhibition [1] 99% | growth inhibition [4] 98%

NC(N)=Nc1nccc(NCc2ccccc2)n1
active: inhibition [2] 95% | growth inhibition [4] 88%
inactive: growth inhibition [1] 48% | inhibition [3] -1% | outcome [5] | outcome [6] | outcome [7] | outcome [8]

NC(N)=NN=Cc1c2ccc(Cl)cc2c(Cl)c2ccc(Cl)cc12
active: growth inhibition [1] 90% | growth inhibition [4] 100%
inactive: inhibition [2] 28% | inhibition [3] 0% | outcome [5] | outcome [6] | outcome [7] | outcome [8]

CCOC(=O)c1ccc(NC(=O)NCCCC2CCCN(CCCCCNC(=O)/C=C/c3ccc(Cl)c(Cl)c3)C2)cc1 (stereo not given)
active: growth inhibition [4] 96%
inactive: growth inhibition [1] 30% | inhibition [2] 14% | inhibition [3] -2% | outcome [5] | outcome [6] | outcome [7] | outcome [8]

CCCCCN1CCC(NC(=O)c2ccc(C(=O)Nc3ccc(C(C)C)cc3)cc2)C1 (stereo not given)
active: growth inhibition [4] 95%
inactive: growth inhibition [1] 17% | inhibition [2] 38% | inhibition [3] 2% | outcome [5] | outcome [6] | outcome [7] | outcome [8]

c1ccc(CNCc2cccc(-c3cccc(-c4nc5ccccc5[nH]4)c3)c2)cc1
inactive: growth inhibition [1] 38% | inhibition [2] 12% | inhibition [3] -5% | outcome [5] | outcome [6] | outcome [7] | outcome [8]
active: growth inhibition [4] 102%

CCOC(=O)[C@H](Cc1cc([N+](=O)[O-])c(Oc2ccc(OC)c(Cc3ccc(OC)c(C(C)C)c3)c2)c([N+](=O)[O-])c1)NC(=O)C(F)(F)F
active: growth inhibition [4] 94%
inactive: growth inhibition [1] -3% | inhibition [2] 5% | inhibition [3] -3% | outcome [5] | outcome [6] | outcome [7] | outcome [8]

CC1(CCN2CCC(c3c[nH]c4cnccc34)CC2)CCCc2c(Br)cccc2C1=O (stereo not given)
inactive: inhibition [2] 14% | inhibition [3] 3% | outcome [5] | outcome [6] | outcome [7] | outcome [8]
active: growth inhibition [1] 66% | growth inhibition [4] 101%

O=C(Nc1ccccc1)Nc1cccc(-c2cccc(-c3nc4ccc(F)cc4[nH]3)c2)c1
active: growth inhibition [4] 99%
inactive: growth inhibition [1] 41% | inhibition [2] 38% | inhibition [3] 4% | outcome [5] | outcome [6] | outcome [7] | outcome [8]

CC(CN1CCN(CC(c2ccc(F)cc2)N2CCN(C)CC2)CC1)C(=O)c1ccc(O)cc1 (stereo not given)
active: growth inhibition [4] 97%
inactive: growth inhibition [1] 10% | inhibition [2] -2% | inhibition [3] -5% | outcome [5] | outcome [6] | outcome [7] | outcome [8]

Cc1c(CNCCCNc2nc3cscc3[nH]2)sc(C(F)F)c1Br
inactive: growth inhibition [1] 11% | inhibition [2] 1% | inhibition [3] 1% | outcome [5] | outcome [6] | outcome [7] | outcome [8]
active: growth inhibition [4] 99%

Cc1cc(NCCC(=O)NCCOc2ccccc2)nc(Nc2ccccc2)n1
inactive: inhibition [2] 26% | inhibition [3] -1% | outcome [5] | outcome [6] | outcome [7] | outcome [8]
active: growth inhibition [1] 55% | growth inhibition [4] 94%

Brc1ccc(C=NNc2nc3ccccc3[nH]2)cc1
active: growth inhibition [1] 90% | growth inhibition [4] 102%
inactive: inhibition [2] -3% | inhibition [3] 0% | outcome [5] | outcome [6] | outcome [7] | outcome [8]

COc1ccccc1N1CCN(c2cccc(F)c2C#N)CC1
active: growth inhibition [1] 59% | growth inhibition [4] 85%
inactive: inhibition [2] -2% | inhibition [3] -2% | outcome [5] | outcome [6] | outcome [7] | outcome [8]

O=C(c1ccco1)c1cn(CCOc2ccccc2)c2ccccc12
inactive: growth inhibition [1] 10% | inhibition [2] 5% | inhibition [3] -4% | outcome [5] | outcome [6] | outcome [7] | outcome [8]
active: growth inhibition [4] 98%

COC(=O)c1cc(NC(=O)Nc2ccc(Cn3ncc(N4CCCNCC4)c(Cl)c3=O)cc2)cc(C(=O)OC)c1
active: growth inhibition [1] 90% | growth inhibition [4] 96%
inactive: inhibition [2] -3% | inhibition [3] 3% | outcome [5] | outcome [6] | outcome [7] | outcome [8]

COc1ccc(C2C(C(=O)Nc3ccc(C)cc3Br)c3ccccc3C(=O)N2C)cc1 (stereo not given)
inactive: growth inhibition [1] 2% | inhibition [2] 4% | inhibition [3] 6% | outcome [5] | outcome [6] | outcome [7] | outcome [8]
active: growth inhibition [4] 96%

N#Cc1ccc2c(c1)CCN(CCC1CCC(NC(=O)c3ccc(-c4ccccc4)s3)CC1)CC2 (stereo not given)
inactive: growth inhibition [1] 36% | inhibition [2] 6% | inhibition [3] 0% | outcome [5] | outcome [6] | outcome [7] | outcome [8]
active: growth inhibition [4] 99%

O=C(NCCCN1CCC(Cc2ccccc2)CC1)c1cc2c(Cl)nc3ccccc3c2s1
inactive: growth inhibition [1] 40% | inhibition [2] 22% | inhibition [3] -3% | outcome [5] | outcome [6] | outcome [7] | outcome [8]
active: growth inhibition [4] 98%

COc1cc(NC(=O)/C=C/c2ccccc2OC(F)(F)F)cc(OCCN2CCCCC2)c1
active: growth inhibition [4] 96%
inactive: growth inhibition [1] 6% | inhibition [2] 25% | inhibition [3] 0% | outcome [5] | outcome [6] | outcome [7] | outcome [8]

COC(=O)Nc1cc(C(F)(F)F)ccc1N1CCCC(NS(=O)(=O)c2ccc(C(C)(C)C)cc2)C1 (stereo not given)
active: growth inhibition [1] 90% | growth inhibition [4] 97%
inactive: inhibition [2] -8% | inhibition [3] -5% | outcome [5] | outcome [6] | outcome [7] | outcome [8]

COc1ccc(NC(=O)C2c3ccccc3C(=O)N(C3CCCC3)C2c2cccs2)cc1 (stereo not given)
inactive: inhibition [2] 0% | inhibition [3] -1% | outcome [5] | outcome [6] | outcome [7] | outcome [8]
active: growth inhibition [1] 75% | growth inhibition [4] 93%

CN(C)C=Nc1ccc(OCCCCCCOc2ccc(N=CN(C)C)cc2)cc1
inactive: inhibition [2] 26% | inhibition [3] 6% | outcome [5] | outcome [6] | outcome [7] | outcome [8]
active: growth inhibition [1] 94% | growth inhibition [4] 101%

CCOc1ccc2nc(C)cc(NN=Cc3cccc(F)c3)c2c1
active: growth inhibition [4] 100%
inactive: growth inhibition [1] 23% | inhibition [2] -3% | inhibition [3] 0% | outcome [5] | outcome [6] | outcome [7] | outcome [8]

O=C(NC(c1ccccc1)c1ccc2cccnc2c1O)c1ccccc1 (stereo not given)
active: growth inhibition [1] 63% | inhibition [2] 53% | growth inhibition [4] 94%
inactive: inhibition [3] -4% | outcome [5] | outcome [6] | outcome [7] | outcome [8]

CCOc1ccc2c(NN=Cc3ccccc3OC)cc(C)nc2c1
inactive: inhibition [2] 11% | inhibition [3] 0% | outcome [5] | outcome [6] | outcome [7] | outcome [8]
active: growth inhibition [1] 93% | growth inhibition [4] 99%

CC(C)NCc1cc(Nc2ccnc3cc(Cl)ccc23)ccc1O
inactive: inhibition [2] 27% | inhibition [3] 6% | outcome [5] | outcome [6] | outcome [7] | outcome [8]
active: growth inhibition [1] 100% | growth inhibition [4] 102%

O=C(Nc1ccc(C(=O)N2CCN(CCN3CCN(c4cccc(C(F)(F)F)c4)CC3)CC2)cc1)c1ccc(C(F)(F)F)cc1
inactive: growth inhibition [1] 28% | inhibition [2] 39% | inhibition [3] 0% | outcome [5] | outcome [6] | outcome [7] | outcome [8]
active: growth inhibition [4] 95%

NC(N)=Nc1nc(CCCCCCCCc2csc(N=C(N)N)n2)cs1
active: growth inhibition [4] 100%
inactive: growth inhibition [1] 28% | inhibition [2] 27% | inhibition [3] 0% | outcome [5] | outcome [6] | outcome [7] | outcome [8]

COc1nc(NCC(C)C)nc(Oc2ccc(=O)n(Cc3ccccc3)n2)n1
inactive: inhibition [2] 1% | inhibition [3] 5% | outcome [5] | outcome [6] | outcome [7] | outcome [8]
active: growth inhibition [1] 93% | growth inhibition [4] 97%
